# Experimental data reported in PubChem BioAssay (Tox21).
# “And” between values parts separate entries of the source, which are not always exact repeats. Equal entries are not always repeated. Results filed as inconclusive are left out. Where a call stands in place of a potency, no number is given. More than one record can exist for a structure, and the calls need not agree. The source made the active and inactive calls. Unless noted, calls follow the shape of the dose curve; as a rule, active = well fitted curve in the direction sought with a large enough effect in the repeat runs; inconclusive = weak or mixed curves; inactive = no such curve, though single readings can be large; an effect the other way counts as inactive or inconclusive.
# What was measured:
# [1] = Caspase-3/7 induction in HepG2 cells by small molecules, qHTS assay (AID 1346978); also: nearly all actives have a fitted effect of over 15% in size; also: potency is read from the fitted curve at half-maximal effect
# How it was run: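 Caspase-3/7 induction was measured by Caspase-Glo 3/7 luminescence (30 min, room temperature) after a 17 hr compound exposure of wild-type HepG2 cells seeded at 2,000 per well and pre-incubated 5 hr.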
# [2] = Caspase-3/7 induction in CHO-K1 cells by small molecules, qHTS cell viability counter screen (AID 1346979); also: nearly all actives have a fitted effect of over 35% in size; also: potency is read from the fitted curve at half-maximal effect
# How it was run: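 In the same wells as the caspase read, viability of compound-treated wild-type CHO-K1 cells was assessed using CellTiter-Fluor, added after 16hr at 37C and measured by fluorescence following 1hr further incubation.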
# [3] = Caspase-3/7 induction in CHO-K1 cells by small molecules, qHTS assay (AID 1346980); also: nearly all actives have a fitted effect of over 15% in size; also: potency is read from the fitted curve at half-maximal effect
# How it was run: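 Luminescent Caspase-Glo 3/7 read (30min, room temperature) quantified apoptosis induction. Cells were wild-type CHO-K1, treated with compound for 17hr at 37 C and 5% CO2.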
# [4] = Caspase-3/7 induction in HepG2 cells by small molecules, qHTS cell viability counter screen (AID 1346981); also: nearly all actives have a fitted effect of over 30% in size; also: potency is read from the fitted curve at half-maximal effect
# How it was run: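 Wild-type HepG2 cells (2,000/well) were allowed to settle for 5 hr at 37 C, 5% CO2, then dosed with compounds in DMSO by pin transfer. After 16 hr at 37 C, CellTiter-Fluor was added and fluorescence read 1 hr later.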
# [5] = molecular target: Nuclear receptor subfamily 1 group I member 2 (Homo sapiens) (UniProt O75469); assay: Human pregnane X receptor (PXR) small molecule agonists, qHTS assay (AID 1346982); also: nearly all actives have a fitted effect of over 35% in size; also: potency is read from the fitted curve at half-maximal effect
# How it was run: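 PXR-Luc HepG2 cells (CYP3A4 promoter-driven luciferase) were seeded in medium with 5% charcoal-stripped FBS, left 5 hr at 37 C, then exposed to compounds in DMSO for 24 hr. Luminescence was read after ONE-Glo addition.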
# [6] = molecular target: Acetylcholinesterase (Homo sapiens) (UniProt P22303); assay: Acetylcholinesterase (AChE) small molecule antagonists: colormetric cell-based qHTS assay (AID 1347395; calls by dose curve; also: nearly all actives have a fitted effect of over 30% in size; also: potency is read from the fitted curve at half-maximal effect)
# How it was run: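 Endogenous AChE of human neuroblastoma SH-SY5Y cells was measured with an Ellman-type DTNB/acetylthiocholine mix. Compound pretreatment lasted 30 min at 37 C; substrate reaction ran 90 min at 37 C.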
# [7] = molecular target: Acetylcholinesterase (Homo sapiens) (UniProt P22303); assay: Acetylcholinesterase (AChE) small molecule antagonists: enzyme-based qHTS assay (AID 1347397; calls by dose curve; also: nearly all actives have a fitted effect of over 55% in size; also: potency is read from the fitted curve at half-maximal effect); settings: Potency: AChE enzyme activity inhibition
# How it was run: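 Absorbance-based detection of thiocholine with DTNB served as the read-out. Recombinant human AChE was exposed to compound for 30 min at RT before a 10 min RT incubation with acetylthiocholine.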
# [8] = molecular target: Nuclear receptor subfamily 1 group I member 2 (Rattus norvegicus) (UniProt Q9R1A7); assay: Rat pregnane X receptor (rPXR) activation by small molecules, qHTS assay (AID 1346983); settings: rPXR luciferase reporter cells, One-Glo luminescence, 24 h; stronger effect = higher value; also: nearly all actives have a fitted effect of over 20% in size
# How it was run: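 Luminescent readout (One-Glo luciferase, 30 min room temperature) followed 24 hr compound treatment at 37 C of rPXR cells plated 2,000 per well and preincubated 5hr; qHTS format with compounds delivered in DMSO.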
# [9] = molecular target: Nuclear receptor subfamily 1 group I member 2 (Homo sapiens) (UniProt O75469); assay: CYP3A4 induction through human pregnane X receptor (PXR) by small molecules, qHTS assay (AID 1346984); also: nearly all actives have a fitted effect of over 40% in size
# How it was run: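 DPX-2 cells (HepG2 co-transfected with PXR and CYP3A4 promoter-luciferase) treated with compounds 24 h at 37C; luciferin-IPA CYP3A4 substrate 3uM final added for 3 h, then One-Glo; luminescence read. qHTS format.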
# [10] = molecular target: Nuclear receptor subfamily 1 group I member 2 (Homo sapiens) (UniProt O75469); assay: Human pregnane X receptor (PXR) activation by small molecules, qHTS assay (AID 1346985); also: nearly all actives have a fitted effect of over 40% in size
# How it was run: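 DPX-2 cells (HepG2 co-transfected with a PXR response element and a CYP3A4-promoter luciferase construct) were seeded at 2,000 per well, rested 5 hr at 37C, then exposed to DMSO-dissolved compounds for 24 hr. Activation was read as luciferase luminescence.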
# Acetylcholinesterase (Homo sapiens), sequence (P22303 whole entry, looked up): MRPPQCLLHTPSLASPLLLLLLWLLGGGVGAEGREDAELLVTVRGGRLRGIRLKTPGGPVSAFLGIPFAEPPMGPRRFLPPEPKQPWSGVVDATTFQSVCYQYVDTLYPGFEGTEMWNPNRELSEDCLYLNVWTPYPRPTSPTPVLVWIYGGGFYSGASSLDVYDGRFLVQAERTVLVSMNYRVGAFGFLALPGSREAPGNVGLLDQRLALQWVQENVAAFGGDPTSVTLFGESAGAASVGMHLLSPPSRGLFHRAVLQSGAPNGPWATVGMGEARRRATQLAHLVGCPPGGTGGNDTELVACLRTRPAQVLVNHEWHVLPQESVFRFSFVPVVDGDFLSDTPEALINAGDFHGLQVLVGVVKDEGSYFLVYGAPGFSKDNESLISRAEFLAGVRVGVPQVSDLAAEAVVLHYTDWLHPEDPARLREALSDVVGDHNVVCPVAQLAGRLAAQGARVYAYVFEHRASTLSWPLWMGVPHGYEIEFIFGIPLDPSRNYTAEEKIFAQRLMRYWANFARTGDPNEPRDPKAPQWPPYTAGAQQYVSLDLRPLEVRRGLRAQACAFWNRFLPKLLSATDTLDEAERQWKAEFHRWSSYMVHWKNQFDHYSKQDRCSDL
# Nuclear receptor subfamily 1 group I member 2 (Homo sapiens), sequence (O75469 whole entry, looked up): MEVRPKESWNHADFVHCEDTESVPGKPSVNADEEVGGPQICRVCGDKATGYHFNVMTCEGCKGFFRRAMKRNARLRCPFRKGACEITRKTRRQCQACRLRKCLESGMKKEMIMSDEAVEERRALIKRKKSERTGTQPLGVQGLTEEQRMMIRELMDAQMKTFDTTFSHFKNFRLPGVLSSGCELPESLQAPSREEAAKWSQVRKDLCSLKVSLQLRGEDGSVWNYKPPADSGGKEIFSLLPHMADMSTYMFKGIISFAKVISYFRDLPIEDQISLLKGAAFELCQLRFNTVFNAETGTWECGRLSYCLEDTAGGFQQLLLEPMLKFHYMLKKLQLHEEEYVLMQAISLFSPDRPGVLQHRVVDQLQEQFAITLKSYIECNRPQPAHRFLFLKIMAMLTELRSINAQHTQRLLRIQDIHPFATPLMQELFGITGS
# Nuclear receptor subfamily 1 group I member 2 (Rattus norvegicus), sequence (Q9R1A7 whole entry, looked up): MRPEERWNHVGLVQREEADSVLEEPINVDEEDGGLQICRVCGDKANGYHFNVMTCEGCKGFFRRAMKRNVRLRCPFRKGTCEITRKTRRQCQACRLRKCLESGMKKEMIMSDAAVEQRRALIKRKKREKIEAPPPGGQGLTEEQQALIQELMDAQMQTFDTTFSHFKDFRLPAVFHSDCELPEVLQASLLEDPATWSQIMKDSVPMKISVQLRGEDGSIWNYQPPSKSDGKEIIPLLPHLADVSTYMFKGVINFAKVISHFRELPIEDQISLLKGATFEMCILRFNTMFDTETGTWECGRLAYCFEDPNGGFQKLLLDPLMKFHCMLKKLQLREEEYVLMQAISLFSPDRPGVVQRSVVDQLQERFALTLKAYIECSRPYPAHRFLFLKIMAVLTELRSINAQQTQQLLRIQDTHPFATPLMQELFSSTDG
SMILES,Potency [1],Potency [2],Potency [3],Potency [4],Potency [5],Potency [6],Potency [7],max activation [8],Potency [9],outcome [10]
CC(C)COC(=O)c1ccccc1C(=O)OCC(C)C,inactive,inactive,inactive,inactive,inactive,inactive,inactive,–,–,–
Oc1ccc(Cl)cc1Cl,inactive,inactive,inactive,inactive,inactive,inactive,inactive,–,–,–
COP(=O)(NC(C)=O)SC (centres undefined),inactive,48.6 µM (active) and inactive,inactive,inactive,inactive,inactive,inactive,–,–,–
N#Cc1cccnc1,inactive,inactive,inactive,inactive,inactive,inactive,inactive,–,–,–
N#CCCCCC#N,inactive,inactive,inactive,inactive,inactive,inactive,inactive,–,–,–
CN(C)c1nc(=O)n(C2CCCCC2)c(=O)n1C,inactive,inactive,inactive,inactive,65 µM (active) and inactive,inactive,inactive,–,–,–
ClCC(Cl)CCl,inactive,inactive,inactive,inactive,inactive,inactive,inactive,–,–,–
O=NN(c1ccccc1)c1ccccc1,inactive,inactive,inactive,inactive,inactive,–,inactive,–,–,–
O=P(OCCCl)(OCCCl)OCCCl,inactive,inactive,inactive,inactive,inactive and 19.3 µM (active),inactive,inactive,–,–,–
CC(C)(c1ccccc1)c1ccc(O)c(C(C)(C)c2ccccc2)c1,42.9 µM (active) and 68.6 µM (active),30.4 µM (active) and 43.3 µM (active),27.1 µM (active) and 61.1 µM (active),54 µM (active),1.92 µM (active) and 3.86 µM (active),–,inactive,–,–,–
c1ccc(C2CO2)cc1 (centres undefined),inactive,inactive,inactive,inactive,inactive,inactive,inactive,–,–,–
Clc1cccc(C(Cl)(Cl)Cl)n1,inactive,inactive,inactive,inactive,inactive,inactive,inactive,–,–,–
CC1(C)Cc2cccc(O)c2O1,inactive,inactive,inactive,inactive,inactive,inactive,inactive,–,–,–
O=C1CCCO1,inactive,inactive,inactive,inactive,inactive,–,inactive,–,–,–
S=c1[nH]c2ccccc2[nH]1,inactive,13.7 µM (active) and inactive,inactive,inactive,68.7 µM (active),inactive,35.7 µM (active) and inactive,–,–,–
[CH3][Sn]([Cl])([Cl])[Cl],inactive,inactive,inactive,inactive,inactive,–,inactive,–,–,–
CCC[CH2][Sn]([Cl])([CH2]CCC)[CH2]CCC,1.73 µM (active) and 2.73 µM (active),194 nM (active) and 344 nM (active),274 nM (active) and 545 nM (active),1.94 µM (active) and 4.33 µM (active),487 nM (active) and inactive,inactive,inactive,–,–,–
CCCCC(C#N)(Cn1cncn1)c1ccc(Cl)cc1 (centres undefined),inactive,inactive,inactive,inactive,30.5 µM (active) and inactive,inactive,inactive,–,–,–
CC(C)(O)C#N,inactive,inactive,inactive,inactive,inactive,inactive,inactive,–,–,–
CCC/C=N/O,inactive,inactive,inactive,inactive,inactive,inactive,34.2 µM (active) and inactive,–,–,–
C[N+](C)(C)CC(=O)[O-],inactive,inactive,inactive,inactive,inactive,inactive,inactive,–,–,–
CCNc1nc(Cl)nc(NC(C)(C)C#N)n1,inactive,inactive,inactive,inactive,61.1 µM (active),inactive,inactive,–,–,–
C[C@]12CC[C@H]3[C@@H](CCC4=CC(=O)CC[C@@H]43)[C@@H]1CC[C@@H]2O,inactive,inactive,inactive,inactive,inactive,inactive,inactive,–,–,–
CCCCOCC1CO1 (centres undefined),inactive,inactive,inactive,inactive,inactive,inactive,10.1 µM (active) and inactive,–,–,–
ClC(Cl)(Cl)c1ccccc1,inactive,inactive,inactive,inactive,inactive,inactive,inactive,–,–,–
Nc1ncn[nH]1,inactive,inactive,inactive,inactive,inactive,inactive,inactive,–,–,–
CN(C)c1ccccc1,inactive,inactive,inactive,inactive,inactive,inactive,inactive,–,–,–

SMILES,Potency [1],Potency [2],Potency [3],Potency [4],Potency [5],Potency [6],Potency [7],max activation [8],Potency [9],outcome [10]
COP(=S)(OC)SCn1nnc2ccccc2c1=O,inactive,–,inactive,inactive,53.4 µM (active),–,–,–,–,–
OCCOCCO,31.5 µM (active) and inactive,7.92 µM (active) and inactive,inactive,inactive,62.9 µM (active) and inactive,–,inactive,–,–,–
N#CC(c1ccccc1)c1ccccc1,inactive,inactive,inactive,inactive,inactive,–,inactive,–,–,–
CCOP(=S)(OCC)SCn1c(=O)oc2cc(Cl)ccc21,inactive,73.6 µM (active),inactive,inactive,32.9 µM (active) and 34.4 µM (active),–,inactive,–,–,–
Nc1ccc([N+](=O)[O-])cc1N,inactive,6.11 µM (active) and 30.6 µM (active),inactive,54.4 µM (active) and 54.5 µM (active),8.63 µM (active),–,inactive,–,–,–
CCCCSP(=O)(SCCCC)SCCCC,inactive,inactive,inactive,inactive,23.8 µM (active),–,inactive,–,–,–
CCC[CH2][Sn]([Cl])([Cl])[CH2]CCC,inactive,220 nM (active) and 154 nM (active),inactive,4.38 µM (active) and 7.7 µM (active),–,inactive,inactive,–,–,–
CC(C)CON=O,inactive,inactive,inactive,inactive,inactive,–,inactive,–,–,–
Clc1cccc(Cl)c1,inactive,inactive,inactive,inactive,inactive,–,inactive,–,–,–
CC(C)(C#N)N=NC(C)(C)C#N,inactive,inactive,inactive,inactive,inactive,–,inactive,–,–,–
CCN(CC)C(=O)C(C)Oc1cccc2ccccc12 (centres undefined),inactive,–,inactive,inactive,7.76 µM (active) and 864 nM (active),inactive,inactive,–,–,–
ClC(Cl)(Cl)Br,inactive,inactive,inactive,inactive,inactive,–,inactive,–,–,–
C=CC(Cl)CCl (centres undefined),inactive,inactive,inactive,inactive,inactive,–,inactive,–,–,–
COc1ccc(C=O)cc1OC,inactive,inactive,inactive,inactive,inactive,–,inactive,–,–,–
CCCCCCCCCC(CC)c1ccc(S(=O)(=O)O)cc1 (centres undefined),inactive,61.8 µM (active) and inactive and 52.9 µM (active),inactive,inactive,–,–,57 µM (active) and 79.6 µM (active) and 47.4 µM (active),-0.486% (inactive),inactive,inactive
OC(c1ccc(Cl)cc1)(c1cncnc1)c1ccccc1Cl (centres undefined),inactive,62.2 µM (active),inactive,–,31.2 µM (active) and 30.6 µM (active),inactive,inactive,–,–,–
O=S(=O)(O)C(F)(F)C(F)(F)C(F)(F)C(F)(F)C(F)(F)C(F)(F)C(F)(F)C(F)(F)F,inactive,–,inactive,inactive,inactive and 54.5 µM (active),–,inactive,–,–,–
CSc1nc(NC(C)C)nc(NC(C)C)n1,inactive,inactive,inactive,inactive,30.5 µM (active) and 21.7 µM (active),–,inactive,–,–,–
C=C(C)C#N,inactive,inactive,inactive,inactive,inactive,–,inactive,–,–,–
CCOS(=O)(=O)OCC,inactive,inactive,inactive,inactive,inactive,–,inactive,–,–,–
CCCCCCCC[N+](C)(CCCCCCCC)CCCCCCCC,54.4 µM (active) and 15.4 µM (active),13.7 µM (active) and 4.86 µM (active) and 6.11 µM (active),12.2 µM (active) and 13.7 µM (active),61 µM (active) and 15.4 µM (active) and 21.7 µM (active),12.2 µM (active) and 2.44 µM (active),–,79.5 µM (active) and inactive and 71 µM (active),–,–,–
CCOC(=O)c1ccccc1N,inactive,inactive,inactive,inactive,inactive,–,inactive,–,–,–
N#Cc1c(Cl)c(Cl)c(Cl)c(C#N)c1Cl,inactive,1.07 µM (active) and 1.72 µM (active),–,23.9 µM (active) and 54.5 µM (active),950 nM (active) and 1.93 µM (active),15.6 µM (active) and 17.8 µM (active),inactive,–,–,–
O=C(O)CF,inactive,inactive,inactive,inactive,inactive,–,inactive,–,–,–
CC1CC(=O)O1 (centres undefined),inactive,inactive,inactive,inactive,inactive,–,inactive,–,–,–
O=C(O)c1nn(Cc2ccc(Cl)cc2Cl)c2ccccc12,inactive,inactive,inactive,inactive,60.7 µM (active) and inactive,–,inactive,–,–,–
CCC(=O)Nc1ccc(Cl)c(Cl)c1,inactive,–,inactive,inactive,–,–,inactive,–,–,–
